According to PubChem BioAssay AID1611 (NINDS Approved Drug Screening Program, 2009):

Test: inducers of human heat shock response, cell-based, HSE luciferase (AID 1611)
Conditions: human cells, HSE-luciferase heat shock reporter; stronger effect = higher value

Row | Compound | fold change
1 | Nc1ccc(S(=O)(=O)Nc2ccnn2-c2ccccc2)cc1 | 0.94
2 | Nc1nccs1 | 1.19
3 | O=C(Cn1ccnc1[N+](=O)[O-])NCCO | 0.93
4 | CC(=O)O[C@H]1C[C@@]2(C)[C@@H](C[C@@H](O)C3[C@]2(C)CC[C@H]2[C@H](C)[C@H](O)CC[C@]32C)/C1=C(/CCC=C(C)C)C(=O)O (some centres undefined) | 1
5 | NNCCc1ccccc1 | 0.93
6 | CCN(CC)CCNC(=O)c1cc(Cl)c(N)cc1OC | 1.24
7 | COc1ccc(C[C@H](N)C(=O)N[C@@H]2[C@@H](CO)OC(n3cnc4c(N(C)C)ncnc43)[C@@H]2O)cc1 (some centres undefined) | 1.26
8 | COC(=O)C1=C(C)NC(C)=C(C(=O)OC)C1c1ccccc1[N+](=O)[O-] | 1.12
9 | Oc1c(I)cc(I)c2cccnc12 | 1.19
10 | Cn1nnnc1SCC1=C(C(=O)O)N2C(=O)C(NC(=O)C(O)c3ccccc3)C2SC1 (centres undefined) | 1.15
11 | CCCCOc1ccc(CC(=O)NO)cc1 | 0.79
12 | CC(=C(CCOP(=O)(O)O)SC(=O)c1ccccc1)N(C=O)Cc1cnc(C)nc1N | 0.96
13 | NNc1nncc2ccccc12 | 1.1
14 | CCc1cccc2c3c([nH]c12)C(CC)(CC(=O)O)OCC3 (centres undefined) | 1.02
15 | COc1cc(NS(=O)(=O)c2ccc(N)cc2)nc(OC)n1 | 0.93
16 | CC(C)(C)NCC(O)c1cc(O)cc(O)c1 (centres undefined) | 0.99
17 | CN(C)CCC=C1c2ccccc2C=Cc2ccccc21 | 0.63
18 | CC[C@H]1OC(=O)[C@H](C)[C@@H](O[C@H]2C[C@@](C)(OC)[C@@H](O)[C@H](C)O2)[C@H](C)[C@@H](O[C@@H]2O[C@H](C)C[C@H](N(C)C)[C@H]2O)[C@](C)(O)C[C@@H](C)C(=O)[C@H](C)[C@@H](O)[C@]1(C)O | 0.93
19 | CCCN(CCC)S(=O)(=O)c1ccc(C(=O)O)cc1 | 0.78
20 | CO[C@]12C[C@@H](COC(=O)c3cncc(Br)c3)CN(C)[C@@H]1Cc1cn(C)c3cccc2c13 | 0.91

Row | Compound | fold change
21 | N=c1nc(N2CCCCC2)cc(N)n1O | 0.77
22 | CC12CC3CC(C)(C1)CC(N)(C3)C2 | 0.96
23 | CCN1CCN(C(=O)NC(C(=O)NC2C(=O)N3C(C(=O)O)=C(CSc4nnnn4C)CSC23)c2ccc(O)cc2)C(=O)C1=O (centres undefined) | 0.74
24 | CCC(=O)O[C@H]1[C@H](O[C@@H]2[C@@H](C)[C@H](O[C@H]3C[C@@](C)(OC)[C@@H](O)[C@H](C)O3)[C@@H](C)C(=O)O[C@H](CC)[C@@](C)(O)[C@H](O)[C@@H](C)C(=O)[C@H](C)C[C@@]2(C)O)O[C@H](C)C[C@@H]1N(C)C | 1.55
25 | CN(C)CC/C=C1\c2ccccc2Sc2ccc(Cl)cc21 | 1.34
26 | CCN(CC)CCCC(C)Nc1c2ccc(Cl)cc2nc2ccc(OC)cc12 (centres undefined) | 0.97
27 | COc1ccc2c(c1)c(CC(=O)O)c(C)n2C(=O)c1ccc(Cl)cc1 | 0.9
28 | CC(Cc1cccc(C(F)(F)F)c1)NCCOC(=O)c1ccccc1 (centres undefined) | 1.03
29 | NC(=O)c1ccc[n+]([C@@H]2O[C@H](COP(=O)([O-])OP(=O)(O)OC[C@H]3O[C@@H](n4cnc5c(N)ncnc54)[C@H](O)[C@@H]3O)[C@@H](O)[C@H]2O)c1 | 1.11
30 | Nc1ncnc2c1ncn2[C@@H]1O[C@H](CO)[C@@H](O)[C@@H]1O | 1.52
31 | O=C(O)c1cccnc1Nc1cccc(C(F)(F)F)c1 | 1.08
32 | CC(=O)OCC(=O)[C@@]1(O)CCC2C3CCC4=CC(=O)CC[C@]4(C)C3C(=O)C[C@@]21C (some centres undefined) | 0.62
33 | C=CCc1ccccc1OCC(O)CNC(C)C (centres undefined) | 1.15
34 | CN[C@@H]1[C@H](OC2[C@H](O[C@H]3[C@H](O)[C@@H](O)[C@H](N=C(N)N)[C@@H](O)[C@@H]3N=C(N)N)O[C@@H](C)[C@]2(O)C=O)O[C@@H](CO)[C@H](O)[C@H]1O (some centres undefined) | 1.17
35 | Nc1c(Br)cc(Br)cc1CNC1CCC(O)CC1 (centres undefined) | 1.19
36 | CN(C)CCOC(c1ccccc1)c1ccccc1 (tested in a mixture with another compound) | 0.8
37 | CN[C@@H]1[C@H](O)[C@H](NC)[C@H]2O[C@@]3(O)C(=O)C[C@@H](C)O[C@H]3O[C@@H]2[C@H]1O | 1.27
38 | CC[C@H]1CN2CCc3cc(OC)c(OC)cc3C2C[C@@H]1CC1NCCc2cc(OC)c(OC)cc21 (some centres undefined) | 0.89
39 | CCCC(CCC)C(=O)O | 0.91
